# CtBP-E1A inh: inhibitors of CtBP/E1A interaction; AID 651724; 340,000 tested, 0.49% active; activity change, % (test concentration not listed); AlphaScreen GST-E1A/His-CtBP binding, 1536-well; active compounds read low; in the data active = activity change below about -65%; inconclusive = mostly about -30% to -63%; also: % is scaled to controls: 0 for no effect and ±100 for the full control effect
#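 GST-E1A and His-tagged CtBP (125 nM each as 5X stock) were preincubated with pin-transferred compound for 2 h at 37 °C in the dark, then glutathione donor and nickel acceptor beads were added for 1 h before AlphaScreen reading.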
# Six1-Eya2 inh: inhibitors of human Six1/Eya2 interaction; Q15475+O00167; AlphaScreen GST-Six1/His-Eya2 binding, biochemical; active compounds read low; activity change, % (no concentration beside the values); 360,000 tested, 0.56% active; AID 651725; in the data active = activity change below about -65%; inconclusive = mostly about -30% to -63%; also: % is scaled to controls: 0 for no effect and ±100 for the full control effect
#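 GST-Six1 + His-Eya2 (5X stock: 250/500 nM); Tris pH 8.0, 300 mM NaCl, 0.05% BSA, 0.02% Tween 20; GSH donor/Ni acceptor beads; 1 h 37 °C dark; AlphaScreen readout.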
# JMJD2A Tudor inh: JMJD2A Tudor domain (human) inhibition; O75164; AlphaScreen JMJD2A-Tudor / H3K4me3 peptide binding; 390,000 tested, 4.4% active; Potency, µM (doses to about 114 µM), without a hit: at the top dose activity change, negative = inhibition, actives largely listed as inhibitors; also: potency is read from the fitted curve at half-maximal effect; % is scaled to controls: 0 for no effect and ±100 for the full control effect; nearly all actives have a fitted effect of over 50% in size
# Target sequence (O75164 whole entry, looked up, the tested form may be a part): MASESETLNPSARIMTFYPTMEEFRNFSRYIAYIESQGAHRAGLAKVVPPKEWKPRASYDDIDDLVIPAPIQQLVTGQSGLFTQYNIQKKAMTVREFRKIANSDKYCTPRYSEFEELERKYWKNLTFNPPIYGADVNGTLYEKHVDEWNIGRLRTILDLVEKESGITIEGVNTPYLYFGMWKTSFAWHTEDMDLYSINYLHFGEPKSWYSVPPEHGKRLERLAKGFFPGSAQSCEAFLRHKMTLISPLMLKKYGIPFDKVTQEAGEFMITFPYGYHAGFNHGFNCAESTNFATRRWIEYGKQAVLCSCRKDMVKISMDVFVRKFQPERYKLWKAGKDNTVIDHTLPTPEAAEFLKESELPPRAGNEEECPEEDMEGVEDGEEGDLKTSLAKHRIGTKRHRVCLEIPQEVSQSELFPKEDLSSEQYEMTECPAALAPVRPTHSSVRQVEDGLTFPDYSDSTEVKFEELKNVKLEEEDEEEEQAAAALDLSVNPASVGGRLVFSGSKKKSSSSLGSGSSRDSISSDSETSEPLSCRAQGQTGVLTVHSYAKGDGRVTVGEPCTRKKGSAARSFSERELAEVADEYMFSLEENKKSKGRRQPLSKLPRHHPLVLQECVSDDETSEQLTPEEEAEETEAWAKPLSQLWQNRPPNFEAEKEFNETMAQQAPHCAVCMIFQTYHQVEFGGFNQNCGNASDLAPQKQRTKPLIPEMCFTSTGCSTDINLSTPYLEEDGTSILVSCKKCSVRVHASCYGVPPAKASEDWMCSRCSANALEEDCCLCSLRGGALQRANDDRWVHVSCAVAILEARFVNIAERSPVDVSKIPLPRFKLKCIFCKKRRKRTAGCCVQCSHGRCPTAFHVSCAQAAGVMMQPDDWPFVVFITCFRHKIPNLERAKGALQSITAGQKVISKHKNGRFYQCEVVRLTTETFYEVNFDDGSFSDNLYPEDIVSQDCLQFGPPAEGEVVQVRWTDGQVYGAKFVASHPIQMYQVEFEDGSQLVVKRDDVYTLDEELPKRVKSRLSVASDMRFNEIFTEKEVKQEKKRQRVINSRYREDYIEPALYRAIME
# BAZ2B inh: blocks human BAZ2B; Q9UIF8; AlphaScreen BAZ2B-H3K14Ac peptide displacement; Potency, µM (highest dose often 114 µM), for the others: at the top dose activity change, negative = inhibition, hits mostly inhibitors; 360,000 tested, 4.4% active; AID 504333; also: potency is read from the fitted curve at half-maximal effect; % is scaled to controls: 0 for no effect and ±100 for the full control effect; nearly all actives have a fitted effect of over 60% in size
#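 BAZ2B 50 nM plus b-H3(5-23)K14Ac 50 nM, PBS pH 7.4/0.01% Tween-20, 30 min RT; compound added (max 110 uM), 30 min RT; streptavidin donor/Ni-chelate acceptor beads 10 ug/mL final, 20 min dark; AlphaScreen read.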
# G9a inh: blocks human histone lysine methyltransferase G9a. Potency, µM (top dose mostly 102 µM), for the others: top-dose activity, negative = inhibition, actives largely listed as inhibitors. 350,000 tested, 8.8% active. Q96KQ7. G9a H3K9 monomethylation, AlphaScreen, 2 h; also: potency is read from the fitted curve at half-maximal effect; % is scaled to controls: 0 for no effect and ±100 for the full control effect; nearly all actives have a fitted effect of over 75% in size
#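 G9a (20 nM) was preincubated 15 min with compound, then reacted 2 h at room temperature with 500 nM biotin-H3K9 peptide and 20 µM SAM. Monomethyl-H3K9 detected by AlphaScreen using anti-H3K9me1 antibody.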
# HP1b binding inh: blocks HP1-beta chromodomain binding to methylated histone tails. P83916. AlphaScreen HP1-beta / biotin-H3K9me3 peptide binding. Potency, µM (top dose mostly 114 µM), without a hit: at the highest dose activity change, negative = inhibition, hits mostly inhibitors. 390,000 tested, 0.56% active. AID 540317; also: potency is read from the fitted curve at half-maximal effect; nearly all actives have a fitted effect of over 70% in size
#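 Compound inhibition of the preformed complex between 50 nM HP1-beta and 50 nM biotinylated H3K9me3 peptide was read by AlphaScreen. Buffer was PBS pH 7.4 with 0.01% Tween-20. Incubations ran 30 min at room temperature, with 10 ug/mL donor/acceptor beads.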
# Active calls of the source: *; ? = inconclusive; . = no result given; [ ] = another dose, or the depositor's remark. An excerpt weighted towards active compounds, which were near 10% of everything screened. Unless noted, calls follow the shape of the dose curve; as a rule, active = well fitted inhibition curve with a large enough effect; inconclusive = small, poorly fitted or top-dose-only effect; inactive = no such curve, though single readings can be large or run the other way.
SMILES,CtBP-E1A inh,Six1-Eya2 inh,JMJD2A Tudor inh,BAZ2B inh,G9a inh,HP1b binding inh
CN1C(=O)c2ccc(N3CCCC3)cc2C1=O,18.6,25.0,43.7%,53.4%,53.1%,120.2%
COc1ccc(N2CCN(C(=O)CCS(=O)(=O)c3ccc(OC)cc3)CC2)cc1,.,0.4,-13.1%,3.3%,?,27.9%
COc1ccc(CN2CCC3C=CCC(C(=O)O)C3C2=O)cc1OC (stereo not given),.,.,-7.6%,.,.,28.7%
COc1ccc(OCC2c3cc(OC)c(OC)cc3CCN2C(=O)C(C)C)cc1 (stereo not given),2.8,2.6,56.2µM*,-36.6%,?,-8.3%
COc1ccc(C(=O)Oc2cccc3cccnc23)cc1[N+](=O)[O-],-72.4*,-88.2*,?,14.1µM*,2.2%,18.5%
NC(=O)NN=C1c2cc(S(=O)(=O)N3CCOCC3)ccc2-c2ccc(S(=O)(=O)N3CCOCC3)cc21,.,.,-22.0%,.,.,46.0%
CCOC(=O)N1CCN=C1SCc1ccc(C(F)(F)F)cc1,26.5,17.8,117.2%,102.2%,111.3%,124.9%
COc1ccc2nc3oc(C(=O)N(C)c4ccc(Cl)cc4)cc3cc2c1,.,.,-14.3%,.,-23.6%[59 µM],30.3%
CC1(C)Cc2cccc(OCC(=O)OCc3nnc(-c4ccc([N+](=O)[O-])cc4)o3)c2O1,-4.4,-8.0,?,-36.5%,1.4%[12.7 µM],-5.2%
COc1ccc(OCC(O)CN2CCCCCC2)cc1 (stereo not given),2.2,0.5,3.98µM*,50.1µM*,8.91µM*,?
CC1Cc2ccccc2N1C(=O)COC(=O)CCc1nc2ccccc2c(=O)[nH]1 (stereo not given),-6.3,10.1,5.62µM*,-21.0%,-28.7%,-17.2%
O=C(O)c1csc(N/N=C/c2ccc(Br)cc2)n1,-11.6,-10.6,-19.6%,79.4µM*,35.5µM*,30.4%
CCOCCCNCC(=O)N1CCN(S(=O)(=O)c2ccc(C)cc2)CC1,5.8,7.3,3.98µM*,79.4µM*,4.47µM*,-38.1%
Cc1ccc(NC(=O)c2sc(=S)n(-c3cc(C)ccc3F)c2N)cc1,-9.0,-22.0,?,?,8.91µM*,?
COc1ccc(C(=O)NC2CCCc3ccccc32)cc1OC1CCN(C(C)=O)CC1 (stereo not given),-3.6,2.5,-13.0%,-18.6%,1.8%,70.0%
Cc1nc(-c2ccc(Cl)cc2)sc1CCNC(=O)c1cccs1,.,.,-1.0%,0.4%,7.2%[59 µM],0.8%[57 µM]
CCOc1ccccc1-n1nnnc1SCC(=O)NC(=O)Cc1ccccc1,3.1,-0.6,-29.0%,0.2%,10µM*,19.7%
CCc1cccc(NC(=O)COC(=O)c2c(C)nn(-c3ccccc3)c2C)c1,4.4,-1.6,.,.,.,.
O=C(Cc1ccc(F)cc1)NC1CC(=O)N(c2ccccc2)C1 (stereo not given),.,.,-8.4%,-0.8%,3.7%[59 µM],-1.9%
CN(CC(=O)Nc1ccc(N2CCOCC2)cc1)C(=O)CCc1ccccc1Cl,0.0,0.0,-23.4%,?,25.1µM*,-14.3%
Cc1sc2ccccc2[n+]1CCC(C)S(=O)(=O)[O-] (stereo not given),7.2,6.9,-17.1%,-9.5%,2.5%[59 µM],62.9%
CC(C)(C)c1ccc(S(=O)(=O)NC(Cc2ccccc2)C(=O)O)cc1 (stereo not given),9.3,2.1,-12.2%,-34.1%,79.4µM*,?
Cc1cc(Cl)c(OCCCn2ccnc2)c(Br)c1,-0.3,-12.8,22.4µM*,50.1µM*,?,?
COC(=O)C1=C(C)N(Cc2ccccc2)C(=NCCc2c[nH]c3ccccc23)N[C@H]1c1cccc(F)c1,-5.1,-21.6,?,.,.,-4.8%
Oc1c(I)cc(Cl)c2cccnc12,-94.6*,-95.3*,79.4µM*,39.8µM*,35.5µM*,3.5%
NC(=O)CN1C(=O)C2(SCC(=O)N2c2cccc(F)c2)c2ccccc21 (stereo not given),.,.,7.4%,12.3%[57.1 µM],-5.3%[59 µM],37.3%
Nc1ccc(NC(=O)c2cc(Cl)ccc2O)c(Cl)c1,.,.,-23.4%,.,.,13.0%
Cc1ccc(-n2c(C)cc(C(=O)OCC(=O)N(C)C3CCS(=O)(=O)C3)c2C)cc1 (stereo not given),-12.3,1.3,-23.0%,?,50.1µM*,-10.5%
